Assay [1] can be described thus: compounds binding Alexa647 anti-His antibody – biochemical, small-molecule microarray, 635 nm fluorescence, artefact control for SMM control protein annotation, primary screen (AID 1128).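 Also: score merges feature fluorescence with signal-to-noise for each printed compound spot.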 Conditions: higher = more signal.
The subject of assay [2] is Human papillomavirus type 1a E7 protein (residues 1-88). Description: HPV1a E7 small-molecule binders, primary screen, biochemical, small-molecule microarray, residues 1-88, 635 nm (AID 1129). The settings on record: small-molecule microarray binding, fluorescence 635 nm; higher = more signal.
The target of assay [3] is Focal adhesion kinase 1 (Homo sapiens) (UniProt Q05397). The assay can be described thus: PTK2 protein binding on printed compound slides – biochemical, small-molecule microarray, 635/667 nm fluorescence, BSA, DTT, primary screen (AID 1130).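 Also: composite of spot emission at 667 nm and signal to noise over triplicate slides.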 The settings on record: 635 nm fluorescence, higher = more signal.
For assay [4], the system named is Fibrinogen (Alexa647-labelled). Description: Alexa647-fibrinogen binding to printed small molecules – biochemical, small-molecule microarray, 635/667 nm fluorescence, artefact control for SMM control-protein annotation, profiling panel (AID 1131).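 Also: z-score merges 667 nm fluorescence with per-spot signal-to-noise over triplicate slides.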 The settings on record: fibrinogen-A647 binding fluorescence, higher = more signal.
Assay [5] concerns the target Follistatin (Homo sapiens) (UniProt P19883). The assay can be described thus: FST protein binding to printed compounds – biochemical, small-molecule microarray, 635/667 nm fluorescence, primary screen (AID 1132). The settings on record: 635 nm fluorescence, higher = more signal.
Assay [6] concerns the target Fibroblast growth factor 2 (Homo sapiens) (UniProt P09038). Description: basic fibroblast growth factor binding to printed compounds – biochemical, small-molecule microarray, 635/667 nm fluorescence, primary screen (AID 1133). Conditions: FGF2, fluorescence 635/667, higher = more signal.
Assay [7] can be described thus: JC-1 mitochondrial potential readout, lung cancer cells – cell-based, A549, JC-1 fluorescence, basal, 24 h, 100 nL, profiling panel (AID 1138).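 Also: A549 lung adenocarcinoma cells under basal conditions with no added stimulus; test concentration not given here.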 The settings on record: higher = more signal.
In another assay the test system is Lefty1. Description: Lefty1 protein binding to printed compounds – biochemical, small-molecule microarray, 635/667 nm fluorescence, primary screen (AID 1139). The settings on record: fluorescence 635/667, higher = more signal.
The subject of assay [8] is wheat germ agglutinin (Triticum aestivum), Alexa647-labelled. The assay can be described thus: Alexa647-WGA lectin binding to printed small molecules – biochemical, small-molecule microarray, 635/667 nm fluorescence, artefact control for SMM control-protein annotation, profiling panel (AID 1140).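 Also: score merges 667 nm feature emission with signal to noise over triplicate slides.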 Conditions: WGA-A647 binding, 635 nm fluorescence, higher = more signal.
Assay [9] has as its target Luciferin 4-monooxygenase (Photinus pyralis) (UniProt P08659). Description: inhibition of purified Photinus pyralis luciferase – biochemical, luminescence, purified enzyme, 2006 set, primary screen (AID 1141).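 Also: cell-free assay with purified firefly luciferase at 100 ng per well in PBS; test concentration not given here.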 The settings on record: purified firefly luciferase, SteadyGlo luminescence, 30 min; higher = more signal, called active from +8 up or from −8 down.

Calls of active or inactive are those of the source.

Follistatin (Homo sapiens), sequence (P19883 whole entry, looked up): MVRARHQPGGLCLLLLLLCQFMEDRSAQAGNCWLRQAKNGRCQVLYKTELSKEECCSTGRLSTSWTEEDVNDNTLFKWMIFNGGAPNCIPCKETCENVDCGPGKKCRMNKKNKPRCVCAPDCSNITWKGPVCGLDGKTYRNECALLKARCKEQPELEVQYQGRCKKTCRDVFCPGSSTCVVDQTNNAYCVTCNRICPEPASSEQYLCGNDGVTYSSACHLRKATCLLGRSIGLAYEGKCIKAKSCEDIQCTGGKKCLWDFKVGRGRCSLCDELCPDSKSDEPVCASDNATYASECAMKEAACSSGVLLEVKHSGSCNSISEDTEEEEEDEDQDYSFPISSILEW
Fibroblast growth factor 2 (Homo sapiens), sequence (P09038 whole entry, looked up): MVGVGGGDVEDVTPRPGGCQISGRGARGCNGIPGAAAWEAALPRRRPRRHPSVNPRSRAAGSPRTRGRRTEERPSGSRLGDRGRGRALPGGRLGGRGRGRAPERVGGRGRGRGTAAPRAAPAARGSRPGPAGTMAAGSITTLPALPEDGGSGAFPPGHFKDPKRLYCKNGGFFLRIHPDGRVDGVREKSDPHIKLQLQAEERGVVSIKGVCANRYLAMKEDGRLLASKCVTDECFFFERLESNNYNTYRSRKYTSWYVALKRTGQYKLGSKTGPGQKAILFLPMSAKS
Focal adhesion kinase 1 (Homo sapiens), sequence (Q05397 whole entry, looked up): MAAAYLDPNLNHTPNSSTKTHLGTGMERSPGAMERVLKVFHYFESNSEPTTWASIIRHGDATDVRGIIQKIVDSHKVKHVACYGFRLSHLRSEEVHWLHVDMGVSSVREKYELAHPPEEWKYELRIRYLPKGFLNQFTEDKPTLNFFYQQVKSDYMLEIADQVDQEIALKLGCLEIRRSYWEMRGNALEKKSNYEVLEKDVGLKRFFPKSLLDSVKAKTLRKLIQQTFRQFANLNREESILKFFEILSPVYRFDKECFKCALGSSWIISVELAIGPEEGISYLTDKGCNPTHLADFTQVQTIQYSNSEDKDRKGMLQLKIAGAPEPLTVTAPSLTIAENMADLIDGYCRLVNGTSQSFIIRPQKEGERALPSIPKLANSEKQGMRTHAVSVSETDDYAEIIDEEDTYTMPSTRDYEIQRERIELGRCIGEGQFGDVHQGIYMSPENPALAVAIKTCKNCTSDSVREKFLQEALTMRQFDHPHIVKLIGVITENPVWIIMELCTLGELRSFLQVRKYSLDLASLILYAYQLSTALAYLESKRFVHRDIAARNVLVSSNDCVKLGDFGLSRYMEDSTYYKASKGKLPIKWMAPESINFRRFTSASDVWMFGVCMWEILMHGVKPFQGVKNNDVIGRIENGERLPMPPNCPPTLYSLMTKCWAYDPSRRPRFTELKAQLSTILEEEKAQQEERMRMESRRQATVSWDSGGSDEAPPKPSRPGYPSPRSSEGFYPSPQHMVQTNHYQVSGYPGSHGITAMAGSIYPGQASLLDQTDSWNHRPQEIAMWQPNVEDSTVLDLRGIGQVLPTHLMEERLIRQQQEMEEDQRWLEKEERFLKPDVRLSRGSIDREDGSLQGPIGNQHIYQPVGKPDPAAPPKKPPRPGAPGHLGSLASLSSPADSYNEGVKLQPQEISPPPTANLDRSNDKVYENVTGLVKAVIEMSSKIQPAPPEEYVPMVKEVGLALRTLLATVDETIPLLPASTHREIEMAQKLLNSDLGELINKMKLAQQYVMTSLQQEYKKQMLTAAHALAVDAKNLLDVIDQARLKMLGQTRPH
Luciferin 4-monooxygenase (Photinus pyralis), sequence (P08659 whole entry, looked up): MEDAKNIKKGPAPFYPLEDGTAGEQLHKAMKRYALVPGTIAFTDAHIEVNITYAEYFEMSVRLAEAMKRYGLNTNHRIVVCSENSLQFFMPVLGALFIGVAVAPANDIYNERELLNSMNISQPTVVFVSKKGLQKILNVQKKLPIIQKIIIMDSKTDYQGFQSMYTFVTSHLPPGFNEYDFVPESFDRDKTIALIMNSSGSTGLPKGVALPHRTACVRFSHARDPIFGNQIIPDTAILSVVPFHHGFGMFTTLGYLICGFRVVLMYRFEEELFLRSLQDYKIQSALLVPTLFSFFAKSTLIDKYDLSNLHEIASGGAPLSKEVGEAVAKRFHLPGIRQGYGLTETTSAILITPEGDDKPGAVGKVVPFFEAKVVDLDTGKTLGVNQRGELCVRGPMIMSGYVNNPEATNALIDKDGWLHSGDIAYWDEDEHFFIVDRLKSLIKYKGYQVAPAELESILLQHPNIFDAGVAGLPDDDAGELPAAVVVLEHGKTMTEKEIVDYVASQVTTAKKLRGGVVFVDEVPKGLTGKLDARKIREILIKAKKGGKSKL

As for `[N-]=[N+]=Nc1ccccc1C[C@]1(C(=O)NCCN2CCOCC2)N=C(c2ccc(OCCCO)cc2)O[C@H]1c1ccccc1N=[N+]=[N-]`, the composite z-score in [1] is 1.55; in assay [2], 1.24; in [3], -0.0277; in assay [4], 0.94; in assay [5], 1.39; in assay [6] it was 1.65. Further, the values for the composite z-score (with Lefty1; in assay [8]) were 0.499 and 0.687, respectively. Besides, the z-score in assay [7] was 2.42; in assay [9] it was -5.36 (inactive).

Regarding `O=C1O[C@@H](c2ccccc2)[C@@H](c2ccccc2)N2[C@@H](c3ccc(O)cc3)[C@]3(C(=O)Nc4ccc(C#CC5=CCCCC5)cc43)[C@@H](C(=O)Nc3nc4ccccc4s3)[C@H]12`, the composite z-score in assay [1] is 1.15; in assay [2], 1.22; in assay [3], 0.32; in assay [4], 0.852; in [5], 1.25; in assay [6], 1.35. Besides, the composite z-score with Lefty1 came to 1.54; in [8] it was 1.32. For the same compound, the z-score in [7] was -1.8; in assay [9], -1.34 (inactive).

For `CCCc1cc2c(n1Cc1ccc(OC)cc1)C(C)C1CN(C(=O)c3ccccc3)C(C)(C(=O)OC)C21` (stereo not given), the composite z-score in assay [1] is 2.74; in [2], 1.24; in assay [3], 1.56; in assay [4], 1.01; in assay [5], 0.0092; in assay [6], -1.19. For the same compound, the composite z-score in the assay with Lefty1 is -0.515; in [8], 1.47. For the same compound, the z-score is 0.788 in [7] and 0.062 (inactive) in assay [9].

Turning to `CCOC(=O)C1=CCC(c2cccc(Cl)c2)O1` (stereo not given), the composite z-score in assay [1] is 0.433; in assay [2], 0.54; in [3], -0.192; in assay [4], 0.2; in [5], -0.0085; in [6], -0.505. Also, the composite z-score in the assay with Lefty1 is -0.0196; in [8], 0.225. The results for the z-score in assay [7] and in [9] were -1.14 and 1.7 (inactive), respectively.

Consider `C=C(/C(=C/C[C@@H](OC(C)=O)c1ccccc1OCCO)c1cnc2ccccc2c1)C(C)C`, for which the composite z-score is 0.119 in [1]; -0.198 in [2]; 0.0328 in assay [3]; -0.571 in [4]; 1.17 in assay [5]; 1.48 in assay [6]. In addition, the composite z-score in the assay with Lefty1 was 1.58; in [8] it was 1.05. Moreover, the figures for the z-score in assay [7] and in assay [9] were -0.111 and -0.557 (inactive), respectively.

As to `C[C@]12C(=O)N(CCCCCO)[C@@H]3C(=O)N(c4ccc(Cl)cc4)CC=CC31O[C@@H]1/C=C\CCCOC(=O)C12` (stereo not given in full), the composite z-score in assay [1] is -0.39; in [2], -0.711; in [3], -0.83; in assay [4] it was -1.47; in assay [5] it was -0.271; in [6] it was -1.27. The figures for the composite z-score (with Lefty1; in assay [8]) were -0.431 and -1.31, respectively. Besides, the z-score is 0.428 in assay [7] and -0.576 (inactive) in assay [9].

Turning to `COC(=O)c1ccc(OC)c(/C=C\CC(CCc2ccccc2)OC(=O)c2ccncc2)c1` (stereo not given), the composite z-score is 0.499 in assay [1]; -0.235 in [2]; -0.21 in [3]; -0.358 in [4]; 1.45 in assay [5]; 1.23 in [6]. For the same compound, the composite z-score in the assay on Lefty1 is 1.01; in [8], 0.334. The z-score is 1.38 in assay [7] and -0.912 (inactive) in [9].

Turning to `CCOC(=O)C[C@H]1[C@H](OC(=O)c2ccc(C(=O)c3ccccc3)cc2)[C@@H](NC(=O)C2CCCCC2)c2cc(OCCCO)ccc2N1C(=O)Cc1ccc(OC)cc1`, the composite z-score turned out to be 0.027 in assay [1]; 0.785 in [2]; 0.494 in assay [3]; 0.441 in assay [4]; 0.432 in [5]; 0.0799 in assay [6]. In addition, the composite z-score with Lefty1 came out at 0.942; in assay [8], 0.221. The results for the z-score in assay [7] and in assay [9] were 1.36 and 0.13 (inactive), respectively.

`CCC[C@@H]1C[C@@]1(CCC)[C@@H](NC(=O)c1cccs1)c1ccc(Cl)cc1`: the composite z-score in [1] was -0.449; in assay [2], -0.375; in assay [3], -0.352; in assay [4] it was 0.7; in assay [5], -1.42; in assay [6] it was -0.639. Moreover, the composite z-score was -1.69 in the assay with Lefty1 and 0.152 in assay [8]. For the same compound, the z-score in assay [7] is -0.101; in assay [9], -2.2 (inactive).

Regarding `COCCCNC(=O)[C@@]1(Cc2ccccc2N=[N+]=[N-])N=C(c2ccc(OCCCO)cc2)O[C@H]1c1ccccc1CN=[N+]=[N-]`, the composite z-score in [1] came out at 2.71; in assay [2], 1.23; in [3], 1.06; in assay [4], 0.998; in assay [5], 1.04; in assay [6], 0.969. For the same compound, the composite z-score in the assay with Lefty1 was -0.113; in assay [8], 1.05. Moreover, the z-score was 1.64 in assay [7] and -3.93 (inactive) in assay [9].

Consider `COCCCNC(=O)[C@@H]1c2ccccc2C(=O)N(Cc2cc(F)cc(C(F)(F)F)c2)[C@H]1c1ccc(CO)cc1`, for which the composite z-score was -0.669 in [1]; -1.06 in [2]; -0.751 in assay [3]; -1.81 in [4]; -0.252 in assay [5]; -0.94 in assay [6]. In addition, the composite z-score with Lefty1 was -0.584; in [8], 0.373. In addition, the z-score in assay [7] was 0.261; in [9], -0.646 (inactive).

For the compound `O=[N+]([O-])c1ccc(C[n+]2ccc(-c3ccc(CO)cc3)cc2)o1`, the composite z-score is 1.38 in assay [1]; 0.148 in assay [2]; 0.197 in assay [3]; -0.0943 in assay [4]; 1.34 in assay [5]; 0.59 in assay [6]. Further, the composite z-score with Lefty1 was 0.362; in [8], 1.17. In addition, the z-score was -0.93 in [7] and -0.208 (inactive) in assay [9].

For the compound `CC(C)CCC[C@@H](C)[C@H]1CC[C@@]2(C)C3=C(CC[C@]12C)[C@@]1(C)CC[C@H](OC(=O)c2ccc(N)cc2)C(C)(C)C1CC3` (stereo not given in full), the composite z-score came out at 0.467 in assay [1]; 0.398 in assay [2]; 0.108 in assay [3]; 0.483 in [4]; 0.552 in assay [5]; 0.612 in assay [6]. Also, the values for the composite z-score (in the assay on Lefty1; in [8]) were 0.552 and 0.0599, respectively. Also, the z-score was 1.32 in [7] and -1.43 (inactive) in assay [9].

`CCOC(=O)C[C@H]1[C@H](OC(=O)Cc2ccc3c(c2)OCO3)[C@@H](NC(=O)c2ccccc2)c2cc(OCCCO)ccc2N1C(=O)c1ccccc1`: the composite z-score in assay [1] was -0.226; in [2] it was 0.669; in assay [3], -0.061; in [4] it was 0.731; in [5], 0.392; in assay [6], 0.383. Besides, the composite z-score with Lefty1 stood at 0.557; in assay [8] it was 1.25. For the same compound, the z-score in assay [7] is 0.673; in [9], -0.207 (inactive).

(Values after PubChem BioAssay.)
